A selection: hits, their analogues and other compounds. The true share with any hit is near 21%.
Pf growth 48h: P. falciparum growth inhibition at 48 hours (one generation). P. falciparum luciferase growth in erythrocytes, 48 h. Potency, µM (titrated, usually from 28.7 µM), for the others: at the highest dose activity change, negative = inhibition, most hits filed as inhibitors. hit rate 5.9% among 310,000. AID 504832; further: potency means the concentration at half of the fitted maximal effect; on the % scale 0 is the no-effect control and ±100 the full control effect
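Erythrocytes infected with P. falciparum carrying an integrated firefly luciferase reporter (2% hematocrit, 0.1% parasitemia final) were exposed to compounds in RPMI 1640 with 0.5% Albumax at 37 C, 5% CO2. Growth inhibition was scored as reduced luminescence.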
Pf growth 96h: inhibits malaria parasite growth, 96 h; hit rate 6.9% among 320,000; Potency, µM (top dose mostly 28.7 µM), for the others: at the highest dose activity change, negative = inhibition, hits mostly inhibitors; P. falciparum luciferase reporter growth, 96 h; further: potency means the concentration at half of the fitted maximal effect; on the % scale 0 is the no-effect control and ±100 the full control effect
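Luminescence readout: decreased luciferase signal marks inhibited growth of reporter-expressing P. falciparum in infected red cells (2% hematocrit, 0.05% parasitemia final), exposed to compound two generations (96 h, 37 C, 5% CO2).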
HCMV antiviral: human cytomegalovirus inhibition | activity change, negative = inhibition, % at 57.5 µM | AID 1259415 | HFF cells, HCMV-luciferase reporter, 72 h; active compounds read low | hit rate 4.5% among 410,000; in the data active means activity change below about -60%; inconclusive means no clear call, values can overlap the other calls; inactive means above about -39%; further: on the % scale 0 is the no-effect control and ±100 the full control effect
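Luciferase read-out from HCMV-luciferase-infected HFFs (MOI 1 PFU/cell) 72 h post infection at 37C; compounds added after 16 h cell attachment; activity normalized between buffer-only basal and Salinomycin (10uM) inhibitor controls.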
Shiga toxin inh: inhibitors of Shiga toxin in Vero cells. AID 2315. Vero cells, Shiga toxin protein synthesis inhibition reporter. hit rate 9.2% among 290,000. inhibition, % at 38.7 µM; in the data active means inhibition mostly above about 28%, no sharp cut-off; inactive means mostly below about 43%; further: 0% is about no effect
HCV inh: blocks hepatitis C virus | Huh7.5.1 HCVcc-Cre infection, luciferase reporter, 44 h | Potency, µM (series often up to 41.8 µM), without a hit: at the highest dose activity change, negative = inhibition, most hits filed as inhibitors | hit rate 3.4% among 340,000 | AID 651820; further: potency means the concentration at half of the fitted maximal effect; on the % scale 0 is the no-effect control and ±100 the full control effect
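Infectious HCVcc-Cre (~0.5 moi) was added to cells just after compound, with cells seeded 4 h earlier at 1,000 per well. Luciferase activity after 44 h culture reported infection; substrate was incubated 15 min at room temperature before reading.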
CHX counter: counter-screen for Shiga toxin inhibitors: cycloheximide protein synthesis inhibition; cell reporter, cycloheximide protein synthesis inhibition counterscreen; max response, %; hit rate 12% among 300,000; in the data active means max response mostly above about 13%, no sharp cut-off; inactive means mostly below about 14%; further: read at 38.3 µM for the half of the compounds with a filed dose; 0% is about no effect
The depositor's hits bear a star; ? = inconclusive; . = no result shown; [ ] = remark or other dose. Unless noted, the call rests on the fitted dose curve; in most records, active means well fitted inhibition curve with a large enough effect; inconclusive means small, poorly fitted or top-dose-only effect, or another doubt; inactive means no such curve, though single readings can be large or run the other way.

SMILES	Pf growth 48h	Pf growth 96h	HCMV antiviral	Shiga toxin inh	HCV inh	CHX counter
Cc1nc(-c2ccc(S(=O)(=O)N3CCOCC3)cc2)cs1	-2.1%	?	-26.9	-2.0	8.1%	-0.8
Cc1nc2ccccn2c1C(=O)NNS(=O)(=O)c1ccc(C(C)(C)C)cc1	-1.1%	4.2%	-63.5*	-7.0	?	8.5
O=C(COC(=O)c1n[nH]c2ccccc12)NCCc1ccc(Cl)cc1	1.4%	5.4%	?	.	?	.
COc1ccc(NC(=O)CCN2C(=O)[C@@H]3[C@H](C2=O)[C@H]2C=C[C@@H]3C2)cc1	35.5%	51.3%	7.1	32.8	9.5%	2.2
COC(=O)c1scc(C)c1N/N=C(\C)c1ccc(F)cc1F	.	2.08µM*	-0.1	-5.5	-46.4%	-4.5
COc1ccc(C(=O)N/N=C(\C)CC(=O)N2CCN(C=O)CC2)cc1	-1.2%	26.8%	0.5	24.5	-12.5%	31.2*
COc1ccc(-c2nc3ccccc3n2Cc2ccc(Cl)cc2)cc1	.	.	4.3	.	.	.
CC1CCc2[nH]c3ccc(C(=O)N4CCCC(C(F)(F)F)C4)cc3c2C1 (stereo not given)	?	?	-17.8	.	?	.
COc1cc(Cl)c(C)cc1Nc1c2c(nc3ccccc13)CCC2	.	.	-100.7*	.	.	.
Cc1nc2ccccc2n1CC(=O)NCc1ccccc1	6.4%	-4.1%	-78.9*	-8.7	-17.7%	-1.7
O=S(=O)(c1ccc(OCc2ccc(Br)cc2)cc1)N1CCOCC1	-25.9%	6.57µM*	14.4	.	9.0%	.
O=c1c(Cl)c(NS(=O)(=O)c2ccccc2)cnn1-c1ccccc1	-3.2%	10.5%	-1.0	14.4	4.3%	1.0
Cc1ccc(OCc2ccc(C(=O)N3CCOCC3)cc2)cc1C	152.8%	-0.1%	83.4	53.7*	-3.7%	31.2*
Cc1cccc(C)c1NC(=O)c1cccc2c1C(=O)N(C1CCCCC1)C2	10.4µM*	11.7µM*	.	-2.4	?	1.0
COc1ccccc1-n1cnc2cc(NC(=O)c3ccco3)ccc21	-18.7%	.	-8.5	84.4	?	11.8
CCOC(=O)c1cc(NCc2cccs2)ccc1N1CCOCC1	-10.4%	1.47µM*	0.8	-9.7	?	1.1
COc1ccc(CCNC(=O)c2cccc(S(=O)(=O)N3CCCCC3)c2)cc1	?	3.5%	-65.7*	-3.5	?	-2.4
Cc1ccccc1C(=O)NNC(=S)NC(=O)c1cccnc1	?	?	15.2	16.4	4.3%	-1.2
Cc1cccc(N2C(=O)C3CCCN3C2=S)c1C (stereo not given)	13.1µM*	?	-9.8	.	-8.5%	.
O=C(CC1COc2ccccc2O1)NC1CCCCC1 (stereo not given)	36.0%	1.8%	-12.4	24.2	3.6%	10.0
Cc1ccccc1Cn1ccc(-c2ccc3c(c2)OCO3)n1	85.4%	108.1%	-0.9	74.3*	-26.5%	59.7*
Cn1c2ccccc2c(=O)c2ccc(-c3ccc4c(c3)OCO4)cc21	55.6%	9.28µM*	80.5	45.6*	?	30.9*
CCc1cccc(C)c1NC(=O)Cn1c(=O)n(-c2ccc(C)cc2)c(=O)c2c1cnn2C	.	.	13.5	.	.	.
COc1ccc(C(=O)Nc2cc3c4c(c2)CC(=O)N4CCC3)c(OC)c1	-6.5%	1.7%	.	.	3.98µM*	.
COc1ccc(/C=C/S(=O)(=O)NCc2ccccc2)cc1OC	11.7µM*	38.7%	-39.3	-9.9	9.1%	-0.5
SMILES	Pf growth 48h	Pf growth 96h	HCMV antiviral	Shiga toxin inh	HCV inh	CHX counter
O=C(Cn1nnc(-c2ccc3c(c2)OCO3)n1)NCc1ccccc1	23.8%	7.5%	-37.5	-7.7	2.3%	-3.7
CN(Cc1ccccc1)c1ncnc2ccc(Br)cc12	?	59.3%	.	-21.0	?	-2.3
CN(CC(=O)Nc1ccc(F)cc1)C(=O)Cn1cnc2ccc(Cl)cc2c1=O	?	?	9.4	.	18.6%	.
CC(=O)N/C(=N/c1nc(C)cc(C)n1)Nc1ccc(C)cc1C	8.2%	26.0%	-19.9	-2.0	-16.3%	-7.5
CCc1ccc(N(CC(=O)N2CCOCC2)S(C)(=O)=O)cc1	-4.7%	13.1µM*	-14.4	.	-2.1%	2.4
COc1cccc(N2CC(C(=O)Nc3nnc(SCC(=O)Nc4ccc(NC(C)=O)cc4)s3)CC2=O)c1 (stereo not given)	-0.2%	?	7.0	-3.5	-8.5%	-4.3
Cc1ccc(C)c2c1[nH]c1ccccc12	.	64.7%	22.3	14.9	7.94µM*	-2.0
Cc1cccc(C(=O)O/N=C2\CCCc3ccccc32)c1	22.6%	67.0%	-10.2	41.4*	-10.4%	24.1*
O=C(Cn1c(=O)c(C(F)(F)F)nc2ccccc21)Nc1cccc(Br)c1	.	.	-18.2	.	.	.
CC1(C)Cc2c(cnn2-c2ccc(F)cc2)C(NC(=O)C2=NNC(=O)CC2)C1 (stereo not given)	-13.5%	15.3%	0.0	39.4*	2.9%	28.5*
NC(=O)CCc1nc2cc(C(F)(F)F)ccc2n(Cc2ccccc2)c1=O	-4.5%	-7.2%	-14.4	-7.5	-2.6%	-4.1
CCC(=O)N1CCc2cc(Br)cc(S(=O)(=O)NCC3CCCN3CC)c21 (stereo not given)	-1.9%	14.9%	88.3	20.3	?	0.5
CN1C(=O)[C@H](Cc2ccc([N+](=O)[O-])cc2)NC1=S	15.2%	10.2%	-72.0*	-7.6	1.1%	-1.7
Cc1ccc(Nc2sc(C(=O)c3ccc(F)cc3)c(N)c2S(=O)(=O)c2ccc(C)cc2)cc1	.	.	-7.9	.	.	.
CC1(C)Cc2c(cnn2-c2ccc(F)cc2)C(NC(=O)CCN2CCCC2=O)C1 (stereo not given)	2.1%	?	0.0	46.8*	0.2%	30.1*
COc1ccc(Cl)cc1-c1nc(N)nc(N(C)C)n1	-4.5%	-0.5%	0.5	-7.3	7.3%	-2.9
CCC(CC)C(=O)Nc1nnc(SCC(=O)NC(C)(C)C)s1	-6.7%	28.5%	-16.7	3.5	23.7%	-1.3
CCc1c(C)nn(C(=O)/C(C#N)=C\N(C)C)c1C	7.9%	-54.9%[1.15 µM]	-34.5	26.9	8.7%	-4.6
C=CCc1cccc(/C=N/NC(=O)c2ccccc2Br)c1O	?	?	-99.1*	50.2*	14.1µM*	10.4
CCOC(=O)N1CCN(C(=O)C[C@H]2C[C@@]3(C(=O)OC)C(=C[C@H](C(C)(C)C)O[C@@H]3C)N(CCC3=CCCCC3)C2=O)CC1	.	.	113.7	.	.	.
